What all share (parameters): scale not given: direction of the effect not stated beside the values
The target in assay [1] is Protein translocase subunit SecA (Escherichia coli (strain K12)) (UniProt P10408). In words: Assay to Identify E. coli SecA ATPase Inhibitors. In kind it is functional. Particulars: 30 µM.
In assay [2] the target is T1, Ubiquitin-activating enzyme e1, putative (Leishmania donovani (strain BPK282A1)) (UniProt E9BSI1).
T1 sequence (whole entry): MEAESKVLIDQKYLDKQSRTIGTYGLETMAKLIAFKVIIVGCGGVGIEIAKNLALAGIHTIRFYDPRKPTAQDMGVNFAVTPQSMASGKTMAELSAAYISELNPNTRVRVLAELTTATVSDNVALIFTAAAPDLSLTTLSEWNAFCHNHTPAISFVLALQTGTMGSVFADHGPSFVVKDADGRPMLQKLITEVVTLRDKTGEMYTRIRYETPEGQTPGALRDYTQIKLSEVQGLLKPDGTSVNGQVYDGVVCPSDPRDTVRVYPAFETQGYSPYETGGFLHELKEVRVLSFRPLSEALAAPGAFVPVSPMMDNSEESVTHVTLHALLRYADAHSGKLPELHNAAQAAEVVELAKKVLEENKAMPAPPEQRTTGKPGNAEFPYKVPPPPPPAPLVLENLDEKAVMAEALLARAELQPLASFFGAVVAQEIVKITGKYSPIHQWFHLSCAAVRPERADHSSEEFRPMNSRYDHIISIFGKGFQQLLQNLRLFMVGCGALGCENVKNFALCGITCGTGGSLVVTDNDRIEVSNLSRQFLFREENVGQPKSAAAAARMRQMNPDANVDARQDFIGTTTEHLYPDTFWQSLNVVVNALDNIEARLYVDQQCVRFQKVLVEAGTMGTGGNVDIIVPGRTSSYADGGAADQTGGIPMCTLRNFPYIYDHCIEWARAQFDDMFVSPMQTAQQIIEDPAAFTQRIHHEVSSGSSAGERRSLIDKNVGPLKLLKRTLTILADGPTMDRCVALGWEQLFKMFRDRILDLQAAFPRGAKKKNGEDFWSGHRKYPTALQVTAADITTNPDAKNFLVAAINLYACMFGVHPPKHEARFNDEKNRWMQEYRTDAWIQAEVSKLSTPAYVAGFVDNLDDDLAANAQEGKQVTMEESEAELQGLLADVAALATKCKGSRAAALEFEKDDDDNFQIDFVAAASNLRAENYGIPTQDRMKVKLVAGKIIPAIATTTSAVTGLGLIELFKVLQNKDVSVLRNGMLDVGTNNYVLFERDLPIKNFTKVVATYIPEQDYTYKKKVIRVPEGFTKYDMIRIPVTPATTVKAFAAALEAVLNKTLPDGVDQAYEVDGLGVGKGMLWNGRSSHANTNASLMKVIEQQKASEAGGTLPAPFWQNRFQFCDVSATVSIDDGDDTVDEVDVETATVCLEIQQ
Put plainly: Leishmania donovani Ubiquitin Activating Enzyme (LdE1). Particulars: 30 µM. In kind it is functional.

In assay [3] the target is Sialic acid-binding Ig-like lectin 9 (Homo sapiens) (UniProt Q9Y336). In words: Hs-Siglec9 ALPHAscreen SOP 20170721. Particulars: 10 µM. In general terms: In Alpha technology, singlet oxygen from a donor bead excites a nearby acceptor bead.
Sequence of Sialic acid-binding Ig-like lectin 9 (Homo sapiens) (Q9Y336 whole entry): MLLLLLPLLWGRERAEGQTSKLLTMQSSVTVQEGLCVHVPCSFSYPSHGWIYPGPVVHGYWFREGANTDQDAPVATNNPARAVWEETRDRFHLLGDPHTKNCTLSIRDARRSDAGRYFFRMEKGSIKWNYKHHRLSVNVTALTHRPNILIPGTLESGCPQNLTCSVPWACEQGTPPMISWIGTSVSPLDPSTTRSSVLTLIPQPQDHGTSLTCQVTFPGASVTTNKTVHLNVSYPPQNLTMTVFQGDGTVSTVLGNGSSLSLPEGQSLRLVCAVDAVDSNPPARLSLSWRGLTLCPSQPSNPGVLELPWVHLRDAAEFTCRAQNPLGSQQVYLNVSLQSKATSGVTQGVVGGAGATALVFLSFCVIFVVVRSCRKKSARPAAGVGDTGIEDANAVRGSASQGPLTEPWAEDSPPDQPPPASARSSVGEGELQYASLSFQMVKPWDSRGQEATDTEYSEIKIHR
In the next assay the test system is Trypanosoma cruzi. In words: Trypanosoma cruzi phosphomannomutase and mannose-1-phosphate guanylyltransferase assay. In kind it is functional. Particulars: 10 µM.
For assay [4], the target named is T2, Arginase-2, mitochondrial (Homo sapiens) (UniProt P78540).
T2 sequence (whole entry): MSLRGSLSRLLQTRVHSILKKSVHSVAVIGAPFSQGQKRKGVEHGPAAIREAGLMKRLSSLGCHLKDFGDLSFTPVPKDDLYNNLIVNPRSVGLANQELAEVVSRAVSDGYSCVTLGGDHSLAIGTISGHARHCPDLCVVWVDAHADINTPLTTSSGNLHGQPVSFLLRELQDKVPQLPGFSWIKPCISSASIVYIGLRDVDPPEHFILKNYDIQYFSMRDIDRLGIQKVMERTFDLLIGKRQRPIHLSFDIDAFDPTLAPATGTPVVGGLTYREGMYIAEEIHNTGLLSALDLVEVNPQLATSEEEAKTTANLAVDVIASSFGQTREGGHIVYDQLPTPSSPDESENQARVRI
Put plainly: in vitro enzyme assay to detect the production of urea directly proportional to the activity of Arginase II. Further: in the data most compounds retested in dose-response had high values. Particulars: 33.3 µM. In kind it is functional.

The target in assay [5] is T3, Proteasome subunit beta (Trypanosoma cruzi) (UniProt O96673).
T3 sequence (whole entry): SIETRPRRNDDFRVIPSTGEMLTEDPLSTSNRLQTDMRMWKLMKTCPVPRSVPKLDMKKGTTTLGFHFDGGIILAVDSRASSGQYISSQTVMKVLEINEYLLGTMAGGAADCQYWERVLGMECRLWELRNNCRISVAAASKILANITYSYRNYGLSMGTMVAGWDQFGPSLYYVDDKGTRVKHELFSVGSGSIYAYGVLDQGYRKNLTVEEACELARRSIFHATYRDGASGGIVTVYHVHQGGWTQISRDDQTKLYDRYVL
In words: Trypanosoma cruzi proteasome chymotrypsin-like activity (TcProtChymo) assay. Further: in the data most compounds retested in dose-response had high values. It is filed as functional. Particulars: 9.37 µM.

The species entered for a further assay is Homo sapiens. Put plainly: To identify inhibition of the IFN signalling (Jak-Stat) pathway via expression of an eGFP reporter gene under the control of an IFN-stimulated response element (ISRE) containing MxA promoter. In kind it is functional. Particulars: 30 µM. (A reporter such as luciferase makes a cellular process visible.)
Assay [6] concerns the target T4, Tyrosyl-tRNA synthetase, putative (Trypanosoma cruzi (strain CL Brener)) (UniProt Q4DSP6).
T4 sequence (whole entry): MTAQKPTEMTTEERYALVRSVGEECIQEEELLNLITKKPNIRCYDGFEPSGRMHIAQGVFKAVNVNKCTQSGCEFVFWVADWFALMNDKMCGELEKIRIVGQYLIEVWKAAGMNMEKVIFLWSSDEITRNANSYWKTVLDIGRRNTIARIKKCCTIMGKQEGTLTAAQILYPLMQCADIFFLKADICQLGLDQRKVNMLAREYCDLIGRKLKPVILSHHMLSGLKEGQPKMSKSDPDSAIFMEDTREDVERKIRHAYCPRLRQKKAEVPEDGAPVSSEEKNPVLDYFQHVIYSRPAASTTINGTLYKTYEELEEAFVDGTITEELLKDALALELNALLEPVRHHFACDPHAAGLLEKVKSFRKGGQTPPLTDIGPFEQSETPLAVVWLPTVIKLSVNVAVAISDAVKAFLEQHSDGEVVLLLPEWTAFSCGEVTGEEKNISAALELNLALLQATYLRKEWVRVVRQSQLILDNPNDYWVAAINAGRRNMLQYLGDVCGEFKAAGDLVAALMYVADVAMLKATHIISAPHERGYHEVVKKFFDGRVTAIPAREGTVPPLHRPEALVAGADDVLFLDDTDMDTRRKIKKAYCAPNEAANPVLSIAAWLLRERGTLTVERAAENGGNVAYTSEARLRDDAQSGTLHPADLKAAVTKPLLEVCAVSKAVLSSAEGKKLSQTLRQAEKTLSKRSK
In words: Trypanosoma cruzi tyrosyl tRNA synthetase (TcYRS) _High Tyrosine SOP. Further: in the data most compounds retested in dose-response had high values. In kind it is functional. Particulars: 30 µM.

In assay [7] the target is T4, Tyrosyl-tRNA synthetase, putative (Trypanosoma cruzi (strain CL Brener)). Put plainly: Trypanosoma cruzi tyrosyl tRNA synthetase (TcYRS) SOP. It is filed as functional. Particulars: 30 µM.
Assay [8] addresses Chromo domain-containing protein 1 (Saccharomyces cerevisiae (strain ATCC 204508 / S288c) (Baker's yeast)) (UniProt P32657). Put plainly: ScCHD-1 Enzyme Inhibition Assay. Further: in the data most compounds retested in dose-response had high values. It is filed as functional. Particulars: 30 µM.

For some assays here: Results with a measured potency or affinity are listed apart.

Sequence of Protein translocase subunit SecA (Escherichia coli (strain K12)) (P10408 whole entry): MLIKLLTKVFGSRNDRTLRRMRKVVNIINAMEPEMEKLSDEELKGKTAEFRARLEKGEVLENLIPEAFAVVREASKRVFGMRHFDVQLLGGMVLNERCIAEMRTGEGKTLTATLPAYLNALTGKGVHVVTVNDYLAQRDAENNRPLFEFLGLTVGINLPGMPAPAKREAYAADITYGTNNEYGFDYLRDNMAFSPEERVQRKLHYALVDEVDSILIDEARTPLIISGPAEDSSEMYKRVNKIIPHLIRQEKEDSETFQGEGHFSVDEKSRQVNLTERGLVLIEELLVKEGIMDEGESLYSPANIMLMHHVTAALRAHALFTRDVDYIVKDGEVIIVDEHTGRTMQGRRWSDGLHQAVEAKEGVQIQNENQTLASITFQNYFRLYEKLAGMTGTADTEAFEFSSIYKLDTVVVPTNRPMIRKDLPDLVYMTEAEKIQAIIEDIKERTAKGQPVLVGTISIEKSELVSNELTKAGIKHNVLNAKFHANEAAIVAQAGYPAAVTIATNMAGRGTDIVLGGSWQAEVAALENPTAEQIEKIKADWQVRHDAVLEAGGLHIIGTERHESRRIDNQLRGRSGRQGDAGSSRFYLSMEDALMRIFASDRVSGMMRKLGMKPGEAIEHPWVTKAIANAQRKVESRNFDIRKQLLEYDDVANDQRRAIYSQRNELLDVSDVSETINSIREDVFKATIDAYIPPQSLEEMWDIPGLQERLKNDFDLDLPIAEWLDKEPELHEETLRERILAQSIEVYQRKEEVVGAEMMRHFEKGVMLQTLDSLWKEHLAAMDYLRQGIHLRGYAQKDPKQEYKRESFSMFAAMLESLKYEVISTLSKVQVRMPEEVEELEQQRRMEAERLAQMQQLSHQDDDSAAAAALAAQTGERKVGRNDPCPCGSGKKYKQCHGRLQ
Sequence of Chromo domain-containing protein 1 (Saccharomyces cerevisiae (strain ATCC 204508 / S288c) (Baker's yeast)) (P32657 whole entry, the tested form may be a part): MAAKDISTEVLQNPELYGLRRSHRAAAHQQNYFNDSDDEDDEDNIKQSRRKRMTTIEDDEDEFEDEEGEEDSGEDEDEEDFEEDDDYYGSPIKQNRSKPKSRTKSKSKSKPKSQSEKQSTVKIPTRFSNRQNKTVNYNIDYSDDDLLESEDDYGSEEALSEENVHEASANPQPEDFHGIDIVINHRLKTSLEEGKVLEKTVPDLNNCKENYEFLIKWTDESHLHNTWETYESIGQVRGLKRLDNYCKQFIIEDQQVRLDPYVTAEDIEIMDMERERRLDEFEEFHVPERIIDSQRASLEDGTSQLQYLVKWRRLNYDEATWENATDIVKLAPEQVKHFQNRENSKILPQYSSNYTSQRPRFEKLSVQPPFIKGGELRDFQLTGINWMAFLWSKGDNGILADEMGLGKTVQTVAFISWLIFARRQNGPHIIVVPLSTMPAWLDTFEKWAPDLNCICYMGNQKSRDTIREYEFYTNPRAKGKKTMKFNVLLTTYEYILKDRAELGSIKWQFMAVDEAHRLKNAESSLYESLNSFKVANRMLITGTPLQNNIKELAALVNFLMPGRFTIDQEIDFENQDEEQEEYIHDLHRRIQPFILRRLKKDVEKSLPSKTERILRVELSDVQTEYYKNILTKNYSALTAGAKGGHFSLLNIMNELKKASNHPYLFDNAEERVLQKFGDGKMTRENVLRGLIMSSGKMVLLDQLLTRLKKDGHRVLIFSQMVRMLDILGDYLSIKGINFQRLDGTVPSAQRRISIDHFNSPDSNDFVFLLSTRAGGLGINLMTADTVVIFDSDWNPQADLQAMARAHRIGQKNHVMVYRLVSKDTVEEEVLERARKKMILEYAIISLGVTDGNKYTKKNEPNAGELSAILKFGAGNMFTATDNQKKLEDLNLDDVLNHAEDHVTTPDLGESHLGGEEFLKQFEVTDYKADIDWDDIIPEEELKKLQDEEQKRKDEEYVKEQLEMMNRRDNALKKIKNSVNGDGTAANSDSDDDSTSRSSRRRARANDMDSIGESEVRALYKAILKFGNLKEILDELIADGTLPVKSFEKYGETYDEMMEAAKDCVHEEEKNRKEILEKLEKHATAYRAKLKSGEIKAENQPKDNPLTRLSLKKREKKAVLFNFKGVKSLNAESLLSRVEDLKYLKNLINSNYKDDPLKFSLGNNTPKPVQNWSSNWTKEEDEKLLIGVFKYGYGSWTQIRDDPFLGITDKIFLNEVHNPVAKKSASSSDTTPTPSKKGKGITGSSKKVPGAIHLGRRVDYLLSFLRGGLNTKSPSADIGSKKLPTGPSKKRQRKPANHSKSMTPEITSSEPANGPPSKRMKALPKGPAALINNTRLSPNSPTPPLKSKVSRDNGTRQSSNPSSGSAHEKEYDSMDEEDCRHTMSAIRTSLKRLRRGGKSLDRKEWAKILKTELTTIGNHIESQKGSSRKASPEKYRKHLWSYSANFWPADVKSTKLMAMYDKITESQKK

Turning to `CC(C)c1cc(NC(=O)CN2CCC(N3CCCCC3)CC2)on1`, the Percent Effect in assay [1] was -2.28%; in [2], 20.8%; in assay [3], 11.8%; in the assay with Trypanosoma cruzi it was 6.53%; in assay [4] it was -1.43%; in assay [5], 9.3%. The Percent Effect in the assay listed under Homo sapiens was -6.15%; in [6], 11.8%; in assay [7], 32.9%; in assay [8], -5.62%.
Regarding `CC(C)CN(Cc1nc2c(cnn2C)c(=O)[nH]1)C(C)C`, the Percent Effect in assay [1] is -1.52%; in assay [2], 10.3%; in assay [3], -1.47%; in the assay on Trypanosoma cruzi it was 5.92%; in [4], 7.38%; in [5] it was -3.5%. The Percent Effect in the assay listed under Homo sapiens was -18.2%; in assay [6], 5.26%; in assay [7], 18.1%; in assay [8], 0.0184%.
Take `CCc1ccc(CN2CCC3(CC2)NC(=O)CC3c2ccncc2)o1` (stereo not given): the Percent Effect in [1] is -9.93%; in [2], 6.49%; in assay [3], -0.747%; in the assay with Trypanosoma cruzi, -3.21%; in assay [4] it was -5.26%; in assay [5], 9.27%. Further, the Percent Effect was -2.1% in the assay listed under Homo sapiens, 0.526% in [6], 7.69% in [7] and -2.68% in assay [8].
For `Cc1nc(CN2CCO[C@@H]3CN(C(=O)NC(C)C)CC[C@@H]3C2)cs1`, the Percent Effect in assay [1] was -3.94%; in assay [2], 1.3%; in [3], 0.95%; in the assay with Trypanosoma cruzi, -3.8%; in assay [4] it was -0.405%; in [5], 1.85%. In addition, the Percent Effect in the assay filed under Homo sapiens was -21.3%; in assay [6], 3.68%; in assay [7] it was 7.69%; in assay [8], -1.55%.
Take `Cc1nc(O)c2nnn(C[C@H]3CCCN3C(=O)C(C)(C)C)c2n1`: the Percent Effect in assay [1] was -2.69%; in assay [2], 12%; in assay [3], 5.82%; in the assay with Trypanosoma cruzi, -2.37%; in assay [4], -1.33%; in assay [5], 7.88%. Moreover, the Percent Effect in the assay listed under Homo sapiens is 12.7%; in [6], 5.29%; in assay [7] it was 10%; in [8], -20.8%.
Turning to `CCOC(=O)N1CCN(C(=O)c2sc(-c3ccc(F)cc3)nc2C)CC1`, the Percent Effect in assay [1] is -7.21%; in [2] it was 5.41%; in assay [3], 8.85%; in the assay on Trypanosoma cruzi, -1.65%; in assay [4], 1.05%; in [5], 17.5%. The Percent Effect in the assay listed under Homo sapiens was 1.22%; in assay [6], 4.79%; in assay [7], 12.2%; in assay [8], -3.55%.
Consider `COc1ncccc1CNC(=O)c1cccnc1O`, for which the Percent Effect in assay [1] was -1.81%; in assay [2] it was 12.8%; in assay [3] it was -3.2%; with Trypanosoma cruzi it was 5.35%; in assay [4], 1.23%; in assay [5], 8.79%. Moreover, the Percent Effect in the assay listed under Homo sapiens is -10.7%; in [6], 11%; in [7], 22.9%; in assay [8], -2.93%.
Consider `CN(Cc1ccccc1)CC(O)Cn1cnc2ccccc2c1=O` (stereo not given), for which the Percent Effect in assay [1] is -0.933%; in assay [2], 2.56%; in [3], 0.642%; in the assay on Trypanosoma cruzi it was 4.79%; in assay [4], 9.84%; in assay [5], -2.13%. Also, the Percent Effect in the assay filed under Homo sapiens was 12.8%; in assay [6], 0.478%; in [7], 6.02%; in [8], 0.379%.
Regarding `CCS(=O)(=O)N1CCC2(CC1)CN(Cc1ccccn1)C(=O)CO2`, the Percent Effect is 2.67% in assay [1]; 1.3% in [2]; 1.21% in [3]; -0.487% with Trypanosoma cruzi; 1.62% in assay [4]; 3.44% in assay [5]. The Percent Effect was -2.87% in the assay listed under Homo sapiens, -1.58% in assay [6], 0% in [7] and 2.48% in assay [8].
For the molecule `CCN(C)Cc1cnc(S(=O)(=O)CC)n1CCOC`, the Percent Effect in assay [1] was -9.54%; in assay [2] it was 0%; in assay [3], -2.25%; in the assay on Trypanosoma cruzi, -3.4%; in assay [4], 2.45%; in [5], -0.856%. Further, the Percent Effect in the assay filed under Homo sapiens stood at 0.566%; in [6] it was 1.6%; in [7], 4.88%; in assay [8], 2.11%.
With `COc1ccc2c(c1)OCC(CNC(=O)c1ccncc1)C2` (stereo not given), the Percent Effect in assay [1] is -6.47%; in assay [2], 13.5%; in assay [3], 11.5%; in the assay with Trypanosoma cruzi it was 7.66%; in assay [4], 43.7%; in assay [5], 20.4%. Besides, the Percent Effect worked out at 32.2% in the assay listed under Homo sapiens, 7.98% in [6], 19.5% in assay [7] and 71.9% in [8].

For the origin of these results see ChEMBL document CHEMBL3988442, “University of Dundee, Small-Polar-MMV Screening Library” (2021).
